For 29 compounds, outcome results are on record in PubChem BioAssay AID492950 (Southern Research Specialized Biocontainment Screening …, 2010).

Structures are written as SMILES. Entries with a potency or affinity are not part of this list. Active and inactive are the calls of the source. How the calls were made is not given here.

This assay is described as follows: mammalian cell cytotoxicity, dose response, cytotoxicity control (AID 492950). The conditions noted are these: cytotoxicity counter-screen; series mostly up to 40 µM. On the technique in general: A counterscreen serves to expose hits that act by an unwanted route or on another target.
As to `C/C(=N\NC(=O)Cc1cc(=O)[nH][nH]1)c1cccc([N+](=O)[O-])c1`, the outcome was inactive.

In the case of `Cc1ccc(-n2nnc3c(SCC(=O)NCC4CCCO4)ncnc32)cc1` (centres undefined), the outcome was inactive. For `O=C(Cc1cc(=O)[nH][nH]1)N/N=C/c1ccccc1Cl` the value was “inactive”; for `CC(=O)Nc1cc(OC(=O)c2ccco2)cc(OC(=O)c2ccco2)c1`, “inactive”; for `Cc1ccsc1/C=N/NC(=O)Cc1cc(=O)[nH][nH]1`, “inactive”. To `O=C(Cc1cc(=O)[nH][nH]1)N/N=C/C(Cl)=C/c1ccccc1` belongs “inactive”. For `C/C(=N\NC(=O)c1ccncc1)c1cc2ccccc2oc1=O` the value was “inactive”; for `Cc1ccc(SCC2=NNC(=O)C2)cc1`, “inactive”.

`Fc1ccc(Nc2nc(Oc3ccccc3F)nc(N3CCCC3)n2)cc1`: the call was inactive. Take `CCCc1[nH]nc2c1C(c1ccoc1)C(C#N)=C(N)O2` (centres undefined): the call was inactive. Regarding `CCCc1c(-c2ccc(O)cc2)nn(-c2ccc(O)cc2)c1-c1ccc(O)cc1`, the call was inactive. As to `CCCCCCOC(=O)c1ccc(OC(=O)c2cccnc2)cc1`, the result was inactive. Turning to `O=c1cc(-c2ccc(Cl)c(Cl)c2)[nH][nH]1`, the outcome was inactive.

In the case of `O=C(Cc1cc(=O)[nH][nH]1)N/N=C/c1cccc2ccccc12`, the compound was called inactive. For `C/C(=N/NC(=O)Cc1cc(=O)[nH][nH]1)c1ccc([N+](=O)[O-])cc1` the value was “inactive”; for `COc1cccc(-c2[nH]nc3c2C(c2ccsc2)C(C#N)=C(N)O3)c1` (centres undefined), “inactive”. Take `Cc1ccc(C(=O)Oc2ccc([N+](=O)[O-])cc2)cc1S(=O)(=O)N1CCCCCC1`: the compound was called inactive. For `Cc1ccc(SCc2[nH]nc3c2C2(CCSCC2)C(C#N)=C(N)O3)cc1` the value was “inactive”; for `O=C(Cc1cc(=O)[nH][nH]1)N/N=C/c1ccccc1[N+](=O)[O-]`, “inactive”. Take `CCC(C)[C@@H](NC(=O)OC(C)(C)C)c1nnc(S(=O)(=O)Cc2cccc(C)c2)o1` (some centres undefined): the outcome was inactive. To `Cn1c(O)c(C2=NN(C(=O)CCl)C(c3ccccc3)C2)c(=O)n(C)c1=O` (centres undefined) belongs “inactive”. Consider `CC(=O)N(C1CC(C)C(C#N)(C#N)C1(C#N)C#N)N(C)C` (centres undefined), for which the call was inactive. For `Cc1nn(C)c(C)c1C1C(C#N)=C(N)Oc2n[nH]c(C)c21` (centres undefined) the value was “inactive”; for `COC(=O)C(C#N)C(c1cccnc1)c1c(C)[nH][nH]c1=O` (centres undefined), “inactive”. To `COc1ccc(/C=C2/C(=O)N(c3ccccc3)N=C2C)c(OC)c1` belongs “inactive”; to `CCOc1cc(C2C(C#N)=C(N)Oc3n[nH]c(-c4ccccc4)c32)ccc1O` (centres undefined), “inactive”; to `COc1ccc(/C=C2/C(=O)N(c3ccccc3)N=C2C)cc1OC`, “inactive”. For `N#CC1=C(N)Oc2n[nH]c(-c3cccs3)c2C1c1ccsc1` (centres undefined) the value was “inactive”.

With `O=C1CC(CSc2ccc(Cl)cc2)=NN1`, the compound was called inactive.
